Assay [1] addresses Thyrotropin receptor (Homo sapiens) (UniProt P16473). Kind of assay: qHTS assay to identify small molecule agonists of the thyroid stimulating hormone receptor (TSHR) signaling pathway (AID 1224843; calls by dose curve; further: nearly all actives have a fitted effect of over 45% in size). An outline of the steps: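 Steps: seed 800 TSHR-HEK293 cells per well; add test compound and hold 30 min at ambient temperature; dispense cAMP-d2 then anti-cAMP cryptate; incubate 1 h at ambient; measure fluorescence intensity.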
Background: Quantitative high-throughput screening tests each substance at several concentrations.

Assay [2] in a line: qHTS assay to identify small molecule agonists of the hypoxia (HIF-1) signaling pathway - cell viability counter screen (AID 1224844; calls by dose curve; further: nearly all actives have a fitted effect of over 50% in size). The essentials: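 Multiplexed with the HRE beta-lactamase assay, this viability read used CellTiter-Glo luminescence (30 min, RT) on HRE-bla ME-180 cells treated 17 hrs with compounds in 0.5% dialyzed FBS medium.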
The nature of assay [3]: qHTS assay to identify small molecule agonists of H2AX (AID 1224845; active means well fitted activation curve with a large enough effect in the signal ratio in the repeat runs, not every such curve was filed as active; the % refers to the signal ratio). An outline of the steps:
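Wild-type CHO-K1 cells, plated overnight, exposed 3hr at 37C to 15 concentrations (0.76% DMSO final). Lysed, then HTRF anti-pH2AX (S139) cryptate and anti-H2AX-d2 antibodies, 24 hr room temperature; 665/620 nm emission read.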

The nature of assay [4]: qHTS assay to identify small molecule agonists of the hypoxia (HIF-1) signaling pathway (AID 1224846; active means well fitted activation curve with a large enough effect in the signal ratio in the repeat runs, not every such curve was filed as active; the % refers to the signal ratio). The essentials:
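Hypoxia-pathway activation was scored as increased beta-lactamase from an HRE-controlled reporter in ME-180 cells; plated at 2,000 cells per well with 0.5% dialyzed FBS, they were exposed 17 hrs to compounds and then given CCF4-AM.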

The nature of assay [5]: qHTS RealTime-Glo MT Cell Viability Assay in HepG2 cells - 24 hour (AID 1224867). Further: nearly all actives have a fitted effect of over 50% in size. An outline of the steps:
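Real-time, nonlytic viability: 600 HepG2 cells/well mixed with NanoLuc enzyme plus prosubstrate; 5 h settle, compound (DMSO) added by pintool; luminescence monitored over 40 h at 37 C.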

The nature of assay [6]: qHTS RealTime-Glo MT Cell Viability Assay in HEK293 cells - 32 hour (AID 1224868). Further: nearly all actives have a fitted effect of over 50% in size. Further: potency means the concentration at half of the fitted maximal effect. On activity change, negative = cytotoxic: top concentration of the series differs between compounds. An outline of the steps: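 Cells + reagent dispensed (600 cells/well, HEK293) → 5 h at 37 C/5% CO2 → 23 nL compound in DMSO pinned → 40 h at 37 C → luminescence read at 0, 8, 16, 24, 32, 40 h.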
Assay [7] in a line: A CellTox Green Cytotoxicity Assay to monitor cytotoxicity in HEK293 cells - 0 hour (AID 1224869). Further: nearly all actives have a fitted effect of over 50% in size. An outline of the steps:
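Seeding of HEK293 cells together with cytotoxicity dye preceded a 5 h incubation at 37 C/5% CO2. Test compounds in DMSO were then added and fluorescence monitored across 40 h.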

Assay [8] is described as follows: qHTS assay to identify small molecule agonists of H2AX - cell viability counter screen (AID 1224847; calls by dose curve; further: top concentration of the series differs between compounds; nearly all actives have a fitted effect of over 30% in size). The essentials: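 Cytotoxicity counter screen in wild-type CHO-K1 cells: a 3 hr compound treatment at 37C across 15 concentrations, followed by CellTiter-Glo luminescence to gauge viable cells.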
Assay [9] is described as follows: qHTS assay to identify small molecule antagonists of the estrogen related receptor (ERR) signaling pathway from Tox21 library (AID 1224848). Further: nearly all actives have a fitted effect of over 50% in size. Further: potency means the concentration at half of the fitted maximal effect. An outline of the steps: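 Luminescent reporter read-out (ONE-Glo) from NTP's ERR cell line after 18 h treatment at 37 C with DMSO-dissolved Tox21 compounds; cells pre-plated 6 h beforehand at 2,000 per well.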
Assay [10] can be described thus: qHTS assay to identify small molecule agonists of the estrogen related receptor (ERR) signaling pathway from Tox21 library (AID 1224849; calls by dose curve; further: nearly all actives have a fitted effect of over 15% in size). As to conditions: ERR reporter cell line, ONE-Glo luciferase, 18 h; at 92.4 µM (top of the series) unless noted. An outline of the steps: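 Six hours post-seeding at 37 C/5% CO2, ERR cells receive DMSO-solubilised compounds; after 18 h at 37 C, ONE-Glo reagent is applied and luminescence recorded.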

Molecules are shown by their SMILES. Values without a mark were called inactive. Results filed as inconclusive are left out. Active and inactive are the calls of the source. Unless noted, the call rests on the fitted dose curve; in most records, active means well fitted curve in the direction sought with a large enough effect in the repeat runs; inconclusive means weak or mixed curves; inactive means no such curve, though single readings can be large; an effect the other way counts as inactive or inconclusive.
On the % scale 0 is the no-effect control and ±100 the full control effect.

Chain of Thyrotropin receptor (Homo sapiens) (P16473 whole entry, looked up): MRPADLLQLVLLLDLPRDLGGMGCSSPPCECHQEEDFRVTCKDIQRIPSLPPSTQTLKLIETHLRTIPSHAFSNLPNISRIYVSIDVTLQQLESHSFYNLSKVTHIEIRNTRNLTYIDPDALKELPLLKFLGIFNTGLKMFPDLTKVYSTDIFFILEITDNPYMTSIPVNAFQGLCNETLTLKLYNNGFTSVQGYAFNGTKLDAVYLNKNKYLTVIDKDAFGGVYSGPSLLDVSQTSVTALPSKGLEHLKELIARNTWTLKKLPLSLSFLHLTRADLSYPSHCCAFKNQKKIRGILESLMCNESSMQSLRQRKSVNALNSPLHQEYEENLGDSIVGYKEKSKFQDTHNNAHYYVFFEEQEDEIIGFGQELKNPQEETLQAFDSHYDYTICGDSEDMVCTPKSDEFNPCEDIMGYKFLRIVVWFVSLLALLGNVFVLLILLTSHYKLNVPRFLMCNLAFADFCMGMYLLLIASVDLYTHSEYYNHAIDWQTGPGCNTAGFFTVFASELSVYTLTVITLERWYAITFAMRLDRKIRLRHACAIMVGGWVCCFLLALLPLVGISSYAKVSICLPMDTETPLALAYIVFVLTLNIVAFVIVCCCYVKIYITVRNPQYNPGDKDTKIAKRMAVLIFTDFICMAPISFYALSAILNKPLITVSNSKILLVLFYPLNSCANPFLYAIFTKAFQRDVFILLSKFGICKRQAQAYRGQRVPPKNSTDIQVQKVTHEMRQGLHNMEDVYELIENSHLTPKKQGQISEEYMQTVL

Turning to `COc1cccc(OC)c1`, the outcome in assay [1], in [3], in [4] and in assay [5] was inactive. The Potency entry in assay [2], in [6] and in [7] was “inactive” throughout.

With `CCN1CCCC(OC(=O)C(c2ccccc2)c2ccccc2)C1` (stereo unspecified), the outcome in assay [1], in assay [3] and in assay [5] was inactive. The Potency result in assay [2], in assay [8], in assay [6] and in assay [7] was “inactive” in each case.

With `CSc1ccc(C=O)cc1`, the result in [1], in assay [3] and in [5] was inactive. For the same compound, the Potency result in assay [2], in assay [8] and in assay [6] was “inactive” in each case.

As to `Nc1cc(C(Cl)=C(Cl)Cl)c(S(N)(=O)=O)cc1S(N)(=O)=O`, the compound was called inactive in assay [1], in [3] and in assay [5]. The Potency entry in assay [2], in [8], in assay [6] and in assay [7] was “inactive” each time.

`CC(C)CCCC(C)CCCC(C)CCCCC(C)CCCC(C)CCCC(C)C` (stereo unspecified): the result in assay [1], in assay [3] and in [5] was inactive. For the same compound, the Potency entry in assay [2], in assay [8], in assay [6] and in assay [7] was “inactive” throughout.

`C#CC(C)(O)CC(C)C` (stereo unspecified): the call in [1], in [3], in assay [4] and in assay [5] was inactive. Besides, the Potency result in assay [2], in [9], in assay [6] and in [7] was “inactive” each time.

As to `Fc1ccccc1-c1ccccc1`, the call in assay [1], in assay [3] and in assay [5] was inactive. Further, the Potency entry in assay [2], in assay [8], in [6] and in [7] was “inactive” throughout.

`COC[C@H](c1ccc(C(F)(F)F)cc1)N1CCN(C2(C)CCN(C(=O)c3c(C)ncnc3C)CC2)C[C@H]1C`: the call in assay [1], in [3], in [4] and in [5] was inactive. Further, the Potency result in assay [2], in assay [9], in assay [6] and in assay [7] was “inactive” throughout.

As to `c1cc(CN2CCCCC2)cc(OCCCNc2nc3ccccc3s2)c1`, the call in assay [1], in [3] and in [4] was inactive. In addition, the Potency entry in assay [2] and in assay [7] was “inactive” each time. Besides, the Potency was 23.7 µM (active) in assay [9] and 9.52 µM (active) in assay [6]. In addition, the activity change, positive = activation in [10] was -31.8% [at 42.5 µM].

With `COc1cccc(Br)c1`, the result in [1], in assay [3], in assay [4] and in assay [5] was inactive. The Potency entry in assay [2], in assay [9], in assay [6] and in [7] was “inactive” in each case.

`CC(=O)CCc1ccc(O)cc1`: the result in assay [1], in [3] and in assay [5] was inactive. Further, the Potency result in [2], in assay [8], in assay [6] and in assay [7] was “inactive” each time.

On to `FC(F)(F)C(F)(F)C(F)(F)C(F)(F)C(F)(F)C(F)(F)C(F)(F)C(F)(F)C(F)(F)C(F)(F)F`, for which the activation in [1] was 1.03% [at 8.39 µM]; in [4], -1.11% [at 7.01 µM]. For the same compound, the activity change, negative = cytotoxicity in [2] is -0.544% [at 6.97 µM]; in assay [5], -0.167% [at 6.97 µM]. The activation (H2AX phosphorylation) in assay [3] was -0.945% [at 14 µM]. Also, in [6], the activity change, negative = cytotoxic was -3.25% [at 6.97 µM]. For the same compound, the cytotoxicity in assay [7] is -6.11% [at 6.97 µM].

For `CCC(C)(C)C1CCC(OC)CC1` (stereo unspecified), the call in assay [1], in assay [3] and in assay [5] was inactive. The Potency result in [2], in [8], in assay [9], in [6] and in [7] was “inactive” each time. Moreover, in [10], the activity change, positive = activation is -1.91%.

Turning to `C=CC(=O)N1CCOCC1`, the compound was called inactive in assay [1], in assay [3] and in assay [5]. For the same compound, the Potency entry in [2], in assay [8], in assay [9], in [6] and in assay [7] was “inactive” each time.

Regarding `CCOC(=O)[C@H](CCc1ccccc1)N[C@@H](C)C(=O)N1CCC[C@H]1C(=O)O`, the compound was classed as inactive in assay [1], in assay [3] and in [5]. In addition, the Potency result in assay [2], in assay [8], in assay [9], in assay [6] and in assay [7] was “inactive” in each case.

Turning to `CCCCCCCCCCC1CO1` (stereo unspecified), the compound was called inactive in [1], in [3] and in assay [5]. For the same compound, the Potency result in [2], in assay [8], in assay [6] and in [7] was “inactive” in each case.

Consider `CCCc1ccccc1O`, for which the compound was called inactive in [1], in assay [3], in assay [4] and in [5]. Further, the Potency result in [2], in [6] and in assay [7] was “inactive” each time.

For `N#CCN(CC#N)CCN(CC#N)CC#N`, the compound was called inactive in [1], in assay [3], in assay [4] and in assay [5]. Besides, the Potency result in assay [2] and in assay [6] was “inactive” each time.

As to `Nc1nc(F)nc2c1ncn2[C@@H]1O[C@H](CO)[C@@H](O)[C@@H]1O`, the compound was called inactive in [1], in assay [3] and in assay [5]. The Potency result in assay [2], in [8], in [6] and in assay [7] was “inactive” in each case.

Take `OCC(O)[C@@H](O)[C@H](O)[C@H](O)CO[C@H]1O[C@H](CO)[C@@H](O)[C@H](O)[C@H]1O` (stereo partly specified): the outcome in assay [1], in assay [3] and in assay [5] was inactive. In addition, the Potency result in [2], in assay [8], in assay [6] and in assay [7] was “inactive” in each case.

For the compound `NC(=O)c1ncn([C@@H]2O[C@H](CO)[C@@H](O)[C@H]2O)c1O`, the result in assay [1], in [3] and in assay [5] was inactive. Further, the Potency result in assay [2], in assay [8], in [6] and in assay [7] was “inactive” in each case.

For `O=S(=O)(c1cccc2cnccc12)N1CCCNCC1`, the compound was called inactive in assay [1], in assay [3] and in [5]. Moreover, the Potency entry in [2], in [8] and in assay [6] was “inactive” in each case. Moreover, the activity change, positive = activation in assay [10] is -26.8% [at 42.5 µM].

Turning to `O=C(CCOCCOCCOCCOCCC(=O)Nc1c(I)cc(I)c(C(=O)O)c1I)Nc1c(I)cc(I)c(C(=O)O)c1I`, the call in assay [1], in assay [3], in [4] and in assay [5] was inactive. The Potency entry in assay [2], in assay [6] and in assay [7] was “inactive” throughout.

As to `COc1cc(CCC(C)=O)ccc1O`, the result in [1], in [3], in [4] and in [5] was inactive. Moreover, the Potency entry in [2], in assay [9], in [6] and in assay [7] was “inactive” each time.

Take `C[C@H](O)C(=O)Nc1c(I)c(C(=O)NC(CO)CO)c(I)c(C(=O)NC(CO)CO)c1I`: the compound was called inactive in assay [1], in [3] and in [5]. Further, the Potency entry in assay [2], in assay [8], in [6] and in [7] was “inactive” in each case.

Take `NS(=O)(=O)c1cc2c(cc1Cl)NC(CSCc1ccccc1)=NS2(=O)=O`: the compound was classed as inactive in [1], in assay [3] and in assay [5]. Moreover, the Potency entry in assay [2], in assay [8], in assay [6] and in assay [7] was “inactive” in each case.

Take `CCCOCC(C)OCC(C)O` (stereo unspecified): the call in assay [1], in [3], in [4] and in assay [5] was inactive. Besides, the Potency result in assay [2], in assay [9] and in [6] was “inactive” throughout.

As to `CC(C)(O)Cc1ccccc1`, the compound was called inactive in [1], in assay [3], in assay [4] and in [5]. The Potency result in [2], in assay [9] and in assay [7] was “inactive” throughout. For the same compound, the activity change, positive = activation in assay [10] was -2.35%.

On to `NCC[C@H](O)C(=O)N[C@@H]1C[C@H](N)[C@@H](O[C@H]2O[C@H](CN)[C@@H](O)[C@H](O)[C@H]2O)[C@H](O)[C@H]1O[C@H]1O[C@H](CO)[C@@H](O)[C@H](N)[C@H]1O`, for which, in [1], the activation was -3.02% [at 0.349 µM]. Also, the activity change, negative = cytotoxicity was 3.37% [at 0.29 µM] in assay [2], 2.46% [at 0.582 µM] in assay [8] and 1.55% [at 0.29 µM] in assay [5]. For the same compound, the activation (H2AX phosphorylation) in [3] was 0.216% [at 0.582 µM]. In assay [6], the activity change, negative = cytotoxic is 4.99% [at 0.29 µM]. Moreover, in assay [7], the cytotoxicity was -5.15% [at 0.29 µM].

The values above are taken from PubChem BioAssay (Tox21).
